For 64 compounds, inhibition results are on record in PubChem BioAssay AID372 (MTDP, 2006).

Structures are written as SMILES. The campaign covered roughly 100,000 compounds. About 770 (0.77%) were called active. This excerpt belongs to a sample that is enriched for actives. Values without a mark were called inactive. Rule as the data show it: active = inhibition above about 50%; inactive = the rest.

The target of this experiment is Gag-Pol polyprotein (Human immunodeficiency virus type 1 group M subtype B (isolate HXB2)) (UniProt P04585). The experiment is described as follows: RNase H inhibition, HIV 1 Gag Pol polyprotein, FRET biochemical assay, screening (AID 372). The settings on record: HIV-1 RT RNase H, FRET RNA/DNA substrate fluorescence; at 10 µM; stronger effect = higher value.
In general, inhibition refers to the share of the control response that was lost under treatment. `c1ccc(N2N=C(c3cccs3)CC2c2cccs2)cc1` (centres undefined): the inhibition is 6%.

Regarding `COc1cc(/C=C2\SC(=S)N(CCCCCCCCCCC(=O)O)C2=O)ccc1O`, the inhibition is 23%.

Take `CCOc1ccc2nc(SCc3ccc(OC)c(F)c3)sc2c1`: the inhibition was 20%.

As to `Nc1ccc(S(=O)(=O)O)c2cccc(S(=O)(=O)O)c12`, the inhibition is 6%.

Take `N#CC1=C(N)Oc2cc(N)ccc2C1c1cccc(Oc2ccccc2)c1` (centres undefined): the inhibition is 5%.

With `O=C(Nc1ccc2oc(-c3cccc(Cl)c3)nc2c1)c1ccc2c(c1)OCCO2`, the inhibition was 37%.

Regarding `CCOC(=O)/C(=N/Nc1cccc(C)c1)c1csc(N)n1`, the inhibition is 10%.

With `COC(=O)c1ccccc1NC(=O)COc1ccc2ccccc2c1`, the inhibition is 38%.

With `CC(=O)N1CCN(C2=NC(=O)/C(=C/c3ccc(O)cc3)S2)CC1`, the inhibition was 10%.

Turning to `O=C1C=CC(=O)N1c1ccc(-c2cc(-c3ccccc3)nc(-c3ccc(N4C(=O)C=CC4=O)cc3)n2)cc1`, the inhibition was 54% (active).

`O=C(NC(=S)Nc1ccc(S(=O)(=O)Nc2nccs2)cc1)c1sc2ccccc2c1Cl`: the inhibition is 70% (active).

With `CCOC(=O)c1c(C)oc2c(F)c(F)c(F)c(F)c12`, the inhibition is 22%.

`O=C(COc1ccc(Cl)cc1Cl)Nc1ccc(-c2ccccc2)cc1`: the inhibition was 7%.

On to `O=C(N/N=C/c1sc2ccccc2c1Cl)c1ccncc1`, for which the inhibition is 16%.

Regarding `COC(=O)CCc1cc(C(C)(C)C)c(O)c(C(C)(C)C)c1`, the inhibition is 0%.

Turning to `CC(C)OC(=O)COc1ccc2c(c1)oc(=O)c1ccccc12`, the inhibition was 0%.

For `Clc1cccc(Cl)c1OCCN1CCCC1`, the inhibition is 56% (active).

In the case of `CC1(C)C(c2ccccc2)=[N+]([O-])C2(CCCCC/C2=N\NC(N)=O)N1O` (centres undefined), the inhibition is 0%.

Regarding `COc1ccccc1/C=C1\SC(NC(C)=O)=NC1=O`, the inhibition is 17%.

For the compound `O=C1NC(=O)N(c2cccc3ccccc23)C(=O)/C1=C/c1ccc(O)c(O)c1`, the inhibition was 22%.

As to `Cc1cc(/C=C2/C(=O)NC(=O)N(Cc3ccco3)C2=O)c(C)n1-c1ccc(Cl)cc1`, the inhibition was 12%.

Take `O=C(NC(=S)Nc1ccc(-c2nc3ccccc3o2)cc1)c1cccs1`: the inhibition is 55% (active).

On to `O=C1OC(c2ccccc2)=C/C1=C/c1ccc([N+](=O)[O-])cc1`, for which the inhibition is 2%.

Turning to `Cc1ccc(-c2oc3ccccc3c(=O)c2O)cc1`, the inhibition was 3%.

Take `COc1ccc(S(=O)(=O)N(CCc2ccccc2)CC(=O)NC2CCCCC2)cc1`: the inhibition was 4%.

With `Cc1ccc(N2C(=O)CC(Sc3ccccc3C(=O)O)C2=O)c([N+](=O)[O-])c1` (centres undefined), the inhibition was 0%.

Regarding `O=C(Nc1ccc2oc(-c3cc(Br)ccc3Cl)nc2c1)c1ccccc1`, the inhibition is 29%.

For the compound `COc1cc(Br)cc2c1OC1(C=C2)c2ccccc2-c2ccccc2N1C` (centres undefined), the inhibition is 50% (active).

For `O=C1c2cccc3c([N+](=O)[O-])ccc(c23)N1c1ccccc1`, the inhibition was 56% (active).

Regarding `CCc1cccc(C)c1NC(=O)/C(C#N)=C/c1ccccc1`, the inhibition was 4%.

For the compound `O=[N+]([O-])c1ccccc1S(=O)(=O)NCCSc1ccccc1`, the inhibition was 33%.

For `Cn1c(=O)c2c(nc(Sc3nc4ccccc4o3)n2C)n(C)c1=O`, the inhibition is 0%.

In the case of `COc1cc(C=O)ccc1OCCCOc1ccc([N+](=O)[O-])cc1Cl`, the inhibition was 29%.

`COc1cc([N+](=O)[O-])ccc1-c1ccc(/C=C2/C(=O)N(c3ccc(C)cc3)N=C2C)o1`: the inhibition was 6%.

Consider `Cc1ccc(-n2nc3cc(C)c(NC(=O)c4ccc(Cl)cc4Cl)cc3n2)cc1`, for which the inhibition was 1%.

Turning to `COc1cccc(N/C=C(\C#N)c2nc(-c3ccc(O)c(OC)c3)cs2)c1`, the inhibition was 13%.

Regarding `CC(C)(C)c1ccc(C(=O)NC2CCCC2)cc1`, the inhibition was 2%.

On to `COc1ccc(CCC(=O)Nc2sc3c(c2C(N)=O)CCCCCC3)cc1`, for which the inhibition was 12%.

As to `Cc1cccc2c1[nH]c1nc(N/N=C\c3cccc(O)c3)nnc12`, the inhibition is 14%.

Regarding `CCOc1ccc(NC(=O)/C(C#N)=C\c2ccc(O)c(OCC)c2)cc1`, the inhibition was 20%.

On to `O=C(Nc1ccc2oc(-c3ccccc3)nc2c1)c1ccc([N+](=O)[O-])o1`, for which the inhibition is 6%.

Consider `Cc1ccc2nc(/C(C#N)=C/c3ccc(-c4cc([N+](=O)[O-])ccc4O)o3)[nH]c2c1`, for which the inhibition was 6%.

Regarding `CC(=O)Oc1ccc(C(=O)Nc2ccc(C)cc2C(=O)O)cc1`, the inhibition was 4%.

Take `Cc1ccc(NCC(=O)N/N=C\c2c(Br)cc(Br)c(O)c2Br)cc1`: the inhibition was 17%.

For the compound `Cc1cccc(N2C(=O)NC(=O)/C(=C\C=C\c3ccccc3[N+](=O)[O-])C2=O)c1`, the inhibition was 24%.

Take `O=C1NC(=Nc2ccc(O)cc2)S/C1=C\c1ccc([N+](=O)[O-])cc1`: the inhibition is 4%.

`CCOc1cc(/C=C2/C(=O)NN(c3ccc(I)cc3)C2=O)ccc1O`: the inhibition is 11%.

As for `O=C(Nc1ccc(F)c(Cl)c1)c1ccncc1`, the inhibition is 7%.

`Cc1nnc(N/N=C/c2ccc(C(=O)O)cc2)[nH]c1=O`: the inhibition is 10%.

In the case of `CCOc1ccccc1NC(=O)CCN1C(=O)/C(=C/c2ccc(C)cc2)SC1=S`, the inhibition is 56% (active).

In the case of `Cc1cc(/C=C(\C#N)C(=O)Nc2ccc(F)cc2)c(C)n1-c1ccc2c(c1)OCO2`, the inhibition is 7%.

For the compound `N#C/C(=C\c1cccc([N+](=O)[O-])c1)c1nc(-c2cccc([N+](=O)[O-])c2)cs1`, the inhibition is 6%.

`Cc1cc(C)c(NC(=O)C(C)Sc2nnc(-c3cccc(F)c3)n2-c2ccccc2)c(C)c1` (centres undefined): the inhibition is 54% (active).

Turning to `Cc1nnc(SCc2ccc(F)cc2)s1`, the inhibition was 0%.

As for `CC(=O)Nc1nc(-c2ccccc2)nc(C)c1C(C)=O`, the inhibition is 6%.

As to `COc1ccc(C(=O)Nc2ccc(Cc3ccc(NC(=O)c4ccc(OC)cc4)cc3)cc2)cc1`, the inhibition was 52% (active).

As for `Clc1ccc(COc2cccc(/C=N/n3cnnc3)c2)c(Cl)c1`, the inhibition is 50% (active).

For the compound `O=c1c2ccccc2c(-c2ccccc2)nn1CCc1ccccc1`, the inhibition is 53% (active).

Consider `O=C(Nc1ccc2ccccc2c1)c1cc(I)ccc1Cl`, for which the inhibition is 23%.

Consider `CCCCNc1ccc2c3c(cc(=O)n2C)-c2ccccc2C(=O)c13`, for which the inhibition is 8%.

With `O=C(Cc1ccc(Cl)cc1)Nc1ccc2oc(-c3cccc(Cl)c3)nc2c1`, the inhibition was 52% (active).

As to `COc1cccc2c1NC(c1ccc(F)cc1)C1CC=CC21` (centres undefined), the inhibition was 35%.

In the case of `CCCCOC(=O)c1cccc(-c2ccc(/C=C3\C(=O)N(c4ccc(S(N)(=O)=O)cc4)N=C3C)o2)c1`, the inhibition was 39%.

For the compound `CCOP(=O)(CN1CCN(CP(=O)(OCC)OCC)CC1)OCC`, the inhibition was 2%.
